Data reported in PubChem BioAssay AID1732 (National Center for Advancing Translational Sciences (NCATS), 2009).
Some of the results follow. Inconclusive results are not listed. Activity calls are given as the source filed them. Calls come from the whole dose curve; as a rule, active = well fitted inhibition curve with a large enough effect; inconclusive = small, poorly fitted or top-dose-only effect, or effect the other way, or another doubt; inactive = no such curve, though single readings can be large or run the other way.

Molecular target: Dual specificity mitogen-activated protein kinase kinase 1 (Homo sapiens) (UniProt Q02750)
Assay: Assay for Inhibitors of the ERK Signaling Pathway using a Homogeneous Screening Assay: MEK Inhibition
Details: series mostly up to 76.9 µM
From the text: qHTS Assay for Inhibitors of the ERK Signaling Pathway using a Homogeneous Screening Assay
NIH Chemical Genomics Center [NCGC]
NIH Molecular Libraries Screening Centers Network [MLSCN]
Assay Submitter (PI): Dr. Wei Zheng, NCGC/NIH
The Ras/extracellular-signal-regulated kinase (ERK) mitogen activated protein (MAP) kinase signaling pathway (ERK1/2 cascade) plays is a key role in transmitting signals from the cell surface to the nucleus (Nishida and Gotoh 1993; Chang and Karin, 2001). The cascade is initiated by the small G-protein Ras, which recruits Raf […], where activation occurs. Alternatively, this pathway can be activated by elevating intracellular cAMP.
Activation of the ERK pathway is essential in increased cell division and cell survival. Sustained and constitutive activation of the ERK pathway, however, has been linked to uncontrolled cell proliferation, increased cell survival, and tumor progression. Thus, the ERK has been as an attractive target for cancer chemotherapy in the past few years (Sebolt-Leopold and Herrera, 2004). Given its physiological and pathological importance, assessment of ERK phosphorylation has been broadly performed in both basic research and drug discovery. Most assays for the measurement of ERK phosphorylation use the antibody-based detection methods, such as western blot and ELISA. These assays require multiple reagent additions with cell wash steps and are not suitable for high-throughput screening.
The current cell-based ERK phosphorylation assay was performed using AlphaScreen platform. AlphaScreen is a two bead-based proximity-dependent chemical energy transfer luminescent assay platform. The assay reagents (ERK SureFire(TM) kit) were supplied from TGR BioSciences (Australia). […]
The HTRF kinase assay (components supplied as kit by Cisbio) was chosen for the EGFR and EGFR mutant enzyme assays that applied the time resolved fluorescence resonance energy transfer (TR-FRET) principle. […]

Sequence of Dual specificity mitogen-activated protein kinase kinase 1 (Homo sapiens) (Q02750 whole entry, looked up): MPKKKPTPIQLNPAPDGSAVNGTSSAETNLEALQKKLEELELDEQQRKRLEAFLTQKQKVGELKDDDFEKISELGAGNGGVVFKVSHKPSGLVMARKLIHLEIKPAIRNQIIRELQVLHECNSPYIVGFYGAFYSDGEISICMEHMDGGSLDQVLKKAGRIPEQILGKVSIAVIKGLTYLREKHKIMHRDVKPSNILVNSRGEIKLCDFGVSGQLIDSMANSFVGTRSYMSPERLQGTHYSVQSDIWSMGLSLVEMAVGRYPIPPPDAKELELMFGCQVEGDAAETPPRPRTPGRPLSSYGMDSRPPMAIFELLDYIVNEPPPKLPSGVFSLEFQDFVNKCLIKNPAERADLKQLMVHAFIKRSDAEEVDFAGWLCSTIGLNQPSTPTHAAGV

outcome, inactive:
CN(C)c1cc2c(Nc3ccc4c(cnn4Cc4ccccc4)c3)ncnc2cn1
O=[N+]([O-])c1ccccc1N/N=C1\CCc2ccccc21
CCCNc1ncnc2sc(C)c(C)c12
